Among all 69,000 compounds or so, about 8,600 (12%) showed an effect of 50% or more. For the sample, strong results were picked, then their nearest neighbours and some compounds at random.
These molecules were tested on Plasmodium berghei (assay: Screen against P. berghei liver stage (PbLuc), transformed with Luciferase, at 10uM). Conditions: tested at 10 uM.
Assay type: functional, HepG2

| Structure (SMILES) | INHIBITION |
| --- | --- |
| CC(C)C(=O)NS(=O)(=O)c1ccc2c(c1)N(C)CCC2 | 39.2% |
| CN1CCN(Cc2cn3c(n2)CN(C2CCOCC2)CC3)CC1 | 11.6% |
| Cc1ccc(CNC(=O)NCCCO)cc1 | 0.914% |
| COc1cc(-c2nccn2CCn2cccn2)cc2c1OCO2 | 9.56% |
| CC(C)c1nccn1-c1cccc(C2CCCN2S(=O)(=O)N(C)C)n1 (stereo not drawn) | 21.9% |
| Cc1nc(-c2ccco2)ccc1C(=O)NCC(=O)N1CCCCC1 | -5.65% |
| COCCOCCNC(=O)c1ccc(N2CCC(C)=N2)cc1 | 50.1% |
| O=C(COCc1nc(-c2ccncc2)no1)N1CCCC1 | 16.8% |
| CCOc1ccccc1OCCN(C)Cc1nccn1C | 20.5% |
| Cc1nc(CN(C)c2nccc(C(F)(F)F)n2)cs1 | 50.1% |
| Cc1cc(-c2cnc(N3CCNC(=O)C3)nc2-c2ccoc2C)on1 | 14.7% |
| Cc1noc(C)c1CN1CC2(CCCCN2C)CC1=O (stereo not drawn) | 39.3% |
| CC(C)Nc1nc2c(c(NC3CC3)n1)CCN(Cc1nccn1C)CC2 | 60.3% |
| CCCC(=O)N(CCCN1CCOCC1)c1nc2c(F)cccc2s1 | 32.1% |
| O=C(Nc1ncc[nH]1)c1cc(-c2cccnc2)n[nH]1 | 57% |
| CN(C)CCOC[C@H]1CC[C@H]2[C@H](CCN2C(=O)c2ccoc2)O1 | 34.6% |
| O=C(c1c2c(N3CCCC3)ncnc2n2ccccc12)N1CCOCC1 | 36.2% |
| Cc1cc(C)cc(OCC(=O)NC2CCN(S(C)(=O)=O)CC2)c1 | 33% |
| c1ccc(CCCN2CC[C@H](c3nnc(-c4cccnc4)o3)C2)cc1 | 13.5% |
| Cc1nc2ccc(C(=O)N3C[C@@H](O)[C@H](N4CCN(C)CC4)C3)cc2[nH]1 | 46% |
| NC(=O)c1nc(CC(=O)Nc2cccc(C(F)(F)F)c2)no1 | -14.8% |
| Cn1cc(C(NCCc2ccccn2)c2cccc(F)c2)cn1 (stereo not drawn) | -1.75% |
| Cc1ccc(CN2C[C@@H]3CN(c4ncccn4)C[C@@H]3C2)cc1 | 40.8% |

| Structure (SMILES) | INHIBITION |
| --- | --- |
| Cc1cccc(-c2nc(CN3CCc4cncnc4C3)no2)c1 | -12.2% |
| CC(C)CCN1Cc2c(C(=O)N3CCCC3)nn(C)c2C1 | 60% |
| O=C(CS(=O)(=O)C1CCCC1)NC(c1ccc(F)cc1)C1CC1 (stereo not drawn) | -32.6% |
| O=C(NCCO)C1(Cc2ccccc2-c2ccncc2)CCOCC1 | -17.7% |
| Cc1nnc(-c2cccc(C#N)c2)n1C1CCCN(C(C)C)C1=O (stereo not drawn) | -18.9% |
| CC1COCCN1C(=O)NCCn1ccnc1 (stereo not drawn) | -3.94% |
| O=C([C@H]1CN(Cc2nccs2)C[C@H]2OCC[C@@H]12)N1CCCCO1 | 22.2% |
| CC(C)c1cc(N2CCC(N)CC2)n2nccc2n1 | -6.53% |
| Cc1cc(CN2CCN(C(=O)NC(C)c3ccc(C)o3)CC2)on1 (stereo not drawn) | 13.75% |
| O=C(Nc1ccccc1F)C1CN(C(=O)c2ccc3c(c2)OCO3)C1 | 46.1% |
| Cc1cnn(CC2CCCCN2C(=O)c2ccc3[nH]c(=O)[nH]c3c2)c1 (stereo not drawn) | 39.2% |
| CCn1cnnc1CCNC(=O)c1ccc(Br)cc1F | 25.5% |
| CN(C)Cc1nc(C(C)(C)NC(=O)c2ccnn2C)no1 | 57.6% |
| COC(=O)N1CCc2ccccc2C1C(=O)NCc1nc(C)no1 (stereo not drawn) | 43.4% |
| Fc1ccc(CN2CCCC(Cn3cncn3)C2)c2ncccc12 (stereo not drawn) | -44.8% |
| O=C(c1cscn1)N1CCN2C[C@H](OCc3cccnc3)C[C@H]2C1 | 33% |
| CN(C)Cc1cc(C2CCCN(S(=O)(=O)c3cccc(Cl)c3)C2)nn1C (stereo not drawn) | -14.2% |
| COCCN1CC=C(c2cccc(OC)c2)CC1 | -6.72% |
| CCc1ccc(CCn2cnc(C#N)n2)cc1 | 37.4% |
| COc1ccc(C2CC(=O)Oc3cc(C)[nH]c(=O)c32)cc1O (stereo not drawn) | 15.4% |
| O=S(=O)(c1c(N2CCCC2)ccc2nonc12)N1CCCC1 | 17.7% |
| O=C(CNc1cc(-n2cnnn2)ccc1F)Nc1ccccc1Cl | 41.4% |
| Cc1cnc(CC2COCCN(Cc3nccn3C)C2)cn1 (stereo not drawn) | 44.1% |

| Structure (SMILES) | INHIBITION |
| --- | --- |
| Cc1ccc(CN2C[C@H]3C[C@H](C(=O)NCC4CC4)N(C)[C@H]3C2)o1 | 18.6% |
| Cc1nn(-c2ccccc2)c(C)c1CN1CCNCC1 | 40.9% |
| c1csc(-c2noc(CNCCn3cccn3)n2)c1 | 18.2% |
| Cc1nc(C)n(CC2CCCN2CCOc2ccccc2F)n1 (stereo not drawn) | -83.4% |
| CC(C)Nc1ncnc2c1CCN(Cc1ccoc1)CC2 | -22.1% |
| CC(c1ccc2c(c1)OCO2)n1cc2nc(N(C)C)[nH]cc-2c1=O (stereo not drawn) | 39.3% |
| O=C(NC1CC1)N1C[C@@H]2CCN(C(=O)c3cscn3)[C@@H]2C1 | -1.28% |
| COCCOCC(=O)N1CCC(O)(c2ccc3nc(C)ccc3c2)CC1 | -18.5% |
| CC1CN(S(=O)(=O)c2ccc(C(=O)NCC(F)F)cc2)CCCO1 (stereo not drawn) | 49.2% |
| COC(=O)c1ccc(CN[C@@H]2COC[C@H]2Cc2cc(C)no2)cc1 | 0.301% |
| Cc1ncsc1CCN(C)C1CCN(c2ncnc3[nH]cnc23)CC1 | 50.8% |
| COc1cc(NCc2ccc(Cl)cc2)c(-c2nn[nH]n2)cc1OC | 22.6% |
| Cc1cccc(N2CCN(C(=O)NC(C)c3nncn3C)CC2)c1 (stereo not drawn) | -38.2% |
| CC(C)n1c2ccccc2c2c1cc(C(=O)N(C)C)n2C | 82% |
| O=C(NCCCc1nc(=O)[nH][nH]1)Nc1cccc(F)c1 | 48% |
| CSCCCNc1ncnc2cccc(F)c12 | 56.7% |
| CC(=O)N1CCCN(C(C(=O)O)c2ccccc2OC(F)(F)F)CC1 (stereo not drawn) | 15.2% |
| CCOC[C@@H]1CC[C@H]2[C@H](CCN2S(=O)(=O)c2ccc(F)cc2)O1 | -17.1% |
| CCn1cnnc1CNC(=O)c1ccc(Cl)cc1I | 44.1% |
| Cc1ccc(NC(=O)NCC2(N3CCOCC3)CCSC2)c(C)c1 (stereo not drawn) | 74.2% |
| Cc1nc(C(=O)N2CCN(C(=O)N(C)C)[C@@H]3CS(=O)(=O)C[C@@H]32)cs1 | 57.8% |
| Cc1nc[nH]c1CN(Cc1ccc(F)cc1)C1CC(C)(C)NC(C)(C)C1 | 42.4% |

Reference: ChEMBL document CHEMBL4513216, “Probing the Open Global Health Chemical Diversity Library for Multistage-Active Starting Points for Next-Generation Antimalarials” (ACS Infect Dis, 2020)
